The text below walks through data of PubChem BioAssay AID504333 (National Center for Advancing Translational Sciences (NCATS), 2011).

Out of some 360,000 compounds screened, about 16,000 (4.4%) were called active. Roughly 9% stayed inconclusive and do not appear here. The sample as a whole holds a higher share of actives than the screen did. A number with no mark means an inactive call. Calls come from the whole dose curve; as a rule, active = well fitted inhibition curve with a large enough effect; inconclusive = small, poorly fitted or top-dose-only effect; inactive = no such curve, though single readings can be large or run the other way.
% is set by controls: 0 for no effect and ±100 for the full control effect; potency is the fitted concentration of half-maximal effect.

The target of this assay is Bromodomain adjacent to zinc finger domain protein 2B (Homo sapiens) (UniProt Q9UIF8). Briefly: qHTS Assay for Inhibitors of BAZ2B. Note: nearly all actives have a fitted effect of over 60% in size. To be noted: AlphaScreen BAZ2B-H3K14Ac peptide displacement; series mostly up to 114 µM; activity change, negative = inhibition: at the top concentration. From the text: BAZ2B (bromodomain adjacent to zinc finger domain, 2B) belongs to a family of ubiquitously expressed bromodomain containing proteins, which biological function has not yet been elucidated. […] The interaction of BAZ2B with ISWI mediated by the BAZ1 motif has recently been described. […] The protocol is based on the AlphaScreen (PerkinElmer) displacement assay developed by NCGC [5], but uses the peptide ligand Biot-H3K14Ac, a high affinity binding partner for BAZ2B, in an AlphaScreen format. Although AlphaScreen has significant advantages with its utility in a variety of epigenetic target assays, the primary screening data provided in this deposition should be used with caution due to the prevalence of screening artifacts. The top compound concentration tested was 110uM in this assay, which increases number of actives and potential artifacts. An AlphaScreen counterscreen is highly recommended to be run against any putative actives to eliminate non-specific artifacts. Alternatively, one can use other AlphaScreen assays in PubChem to filter out promiscuous hits. Eberharter, A. et al. ACF1 improves the effectiveness of nucleosome mobilization by ISWI through PHD-histone contacts. The EMBO journal 23, 4029-4039. 2004. PMID: 15457208 [2] Jones, M.H. et al. A novel family of bromodomain genes. Genomics 63, 40-45. 2000. PMID: 10662543 [3] Yasgar, et al. Compound Management for Quantitative High-Throughput Screening. JALA. 2008 Apr;13(2):79-89. PMID: 18496600 [4] Inglese, et al. Quantitative high-throughput screening: a titration-based approach that efficiently identifies biological activities in large chemical libraries. Proc Natl Acad Sci. 1;103(31):11473-8. 2006. PMID: 16864780 [5] Quinn et al. A chemiluminescence-based method for identification of histone lysine methyltransferase inhibitors. Mol Biosyst 6(5): 782-8. 2010. PMID: 20567762 [6] Baell,Holloway. New substructure filters for removal of pan assay interference compounds (PAINS) from screening libraries and for their exclusion in bioassays. J Med Chem. 53(7):2719-40. 2010. PMID: 20131845 NIH Molecular Libraries Probe Production Network [MLPCN] NIH Chemical Genomics Center [NCGC] Structural Genomics Consortium (SGC) NIH Grant: 5U54 MH084681-02
Bromodomain adjacent to zinc finger domain protein 2B (Homo sapiens), sequence (Q9UIF8 whole entry, looked up, the tested form may be a part): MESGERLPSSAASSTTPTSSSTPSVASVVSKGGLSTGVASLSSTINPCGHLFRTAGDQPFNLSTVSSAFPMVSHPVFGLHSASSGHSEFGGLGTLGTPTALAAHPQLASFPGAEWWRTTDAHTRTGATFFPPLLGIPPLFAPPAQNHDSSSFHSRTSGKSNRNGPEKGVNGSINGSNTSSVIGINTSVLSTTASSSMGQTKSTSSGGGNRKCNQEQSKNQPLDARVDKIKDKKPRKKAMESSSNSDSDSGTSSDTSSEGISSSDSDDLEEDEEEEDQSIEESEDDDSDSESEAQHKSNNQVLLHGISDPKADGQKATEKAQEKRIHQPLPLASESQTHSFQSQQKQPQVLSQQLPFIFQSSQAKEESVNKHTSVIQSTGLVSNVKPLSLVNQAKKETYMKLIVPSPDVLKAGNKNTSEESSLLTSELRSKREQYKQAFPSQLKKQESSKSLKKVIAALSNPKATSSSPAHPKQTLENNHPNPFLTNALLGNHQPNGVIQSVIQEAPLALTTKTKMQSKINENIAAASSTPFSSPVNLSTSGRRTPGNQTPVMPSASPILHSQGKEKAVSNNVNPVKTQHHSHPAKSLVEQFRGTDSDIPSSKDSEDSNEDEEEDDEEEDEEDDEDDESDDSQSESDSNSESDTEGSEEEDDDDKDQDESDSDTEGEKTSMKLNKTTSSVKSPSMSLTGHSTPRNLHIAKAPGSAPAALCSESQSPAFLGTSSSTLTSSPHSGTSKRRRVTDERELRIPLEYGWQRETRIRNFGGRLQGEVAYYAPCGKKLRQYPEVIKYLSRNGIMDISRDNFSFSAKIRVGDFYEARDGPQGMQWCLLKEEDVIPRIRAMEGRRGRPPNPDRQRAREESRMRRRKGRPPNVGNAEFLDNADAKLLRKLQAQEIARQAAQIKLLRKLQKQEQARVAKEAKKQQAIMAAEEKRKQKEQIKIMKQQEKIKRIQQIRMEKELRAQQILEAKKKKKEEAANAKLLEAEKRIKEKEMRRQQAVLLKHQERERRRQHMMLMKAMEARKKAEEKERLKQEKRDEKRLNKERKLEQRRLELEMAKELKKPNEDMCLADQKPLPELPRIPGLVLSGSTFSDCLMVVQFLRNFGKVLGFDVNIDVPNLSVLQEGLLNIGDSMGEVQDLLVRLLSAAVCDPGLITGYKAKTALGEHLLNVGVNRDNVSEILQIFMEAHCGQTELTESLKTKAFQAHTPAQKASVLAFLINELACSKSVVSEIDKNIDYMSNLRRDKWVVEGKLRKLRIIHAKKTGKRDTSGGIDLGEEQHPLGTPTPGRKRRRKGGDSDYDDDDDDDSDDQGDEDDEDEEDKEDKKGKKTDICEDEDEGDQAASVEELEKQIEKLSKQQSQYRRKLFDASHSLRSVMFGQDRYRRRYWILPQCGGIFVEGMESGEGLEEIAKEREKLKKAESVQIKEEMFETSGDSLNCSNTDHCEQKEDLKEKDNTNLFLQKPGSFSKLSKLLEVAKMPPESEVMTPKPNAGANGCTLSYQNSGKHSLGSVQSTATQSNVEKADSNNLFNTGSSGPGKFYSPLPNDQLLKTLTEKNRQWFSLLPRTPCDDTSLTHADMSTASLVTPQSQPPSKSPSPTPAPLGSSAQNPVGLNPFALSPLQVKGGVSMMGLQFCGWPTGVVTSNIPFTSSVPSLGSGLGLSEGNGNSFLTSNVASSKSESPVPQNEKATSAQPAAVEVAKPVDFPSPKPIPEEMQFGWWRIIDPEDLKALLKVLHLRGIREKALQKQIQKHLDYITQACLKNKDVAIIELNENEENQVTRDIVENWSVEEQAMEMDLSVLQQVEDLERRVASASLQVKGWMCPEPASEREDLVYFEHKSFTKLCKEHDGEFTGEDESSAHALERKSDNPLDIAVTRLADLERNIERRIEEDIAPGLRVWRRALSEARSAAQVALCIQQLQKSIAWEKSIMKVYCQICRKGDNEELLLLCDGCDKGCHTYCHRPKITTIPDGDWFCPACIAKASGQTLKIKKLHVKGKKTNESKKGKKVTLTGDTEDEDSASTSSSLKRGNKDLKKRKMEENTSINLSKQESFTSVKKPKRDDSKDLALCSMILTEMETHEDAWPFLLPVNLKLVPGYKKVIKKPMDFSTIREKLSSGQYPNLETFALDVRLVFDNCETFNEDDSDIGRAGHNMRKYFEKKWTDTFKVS
To each well of a 1,536w plate, 2ul of BAZ2B protein (final 50nM) and 1ul biotinylated histone peptide acetylated at Lys14 [b-H3(5-23)K14Ac] (final 50nM) were added in 1x PBS buffer, pH 7.4, containing 0.01% Tween-20, using a nanoliter dispenser. Formation of a protein-peptide complex proceeded at room temperature for 30 min. A Kalypsys pin-tool was employed to transfer 23 nL of library compound solution in DMSO to each well. Following a 30 min incubation of the protein-peptide complex with compounds at room temperature, a mixture of 40 ug/mL each streptavidin-coated donor and nickel chelate acceptor AlphaScreen beads (final 10 ug/mL) were added in a 1ul dispense for a final volume of 4ul. A brief centrifugation followed (1000rpm, 1 min) and were then incubated protected from the light for 20 min at room temperature. Plates were read on an EnVision multilabel plate reader using the 1,536 plate HTS AlphaScreen aperture (excitation time 80 ms, measurement time 240 ms).
(In general: qHTS replaces the single test concentration by a dilution series.)
As for `O=c1[nH]c2ccccc2n2c(-c3ccccc3)nnc12`, the Potency was 20 µM (active).

For the molecule `Cc1ccccc1NC(=O)c1ccccc1NS(=O)(=O)c1cccc2cccnc12`, the “activity change, negative = inhibition” value is -10.2%.

Regarding `O=C(Cn1nc(Cc2cccnc2)c2ccccc2c1=O)N1CCN(c2ccccc2F)CC1`, the “activity change, negative = inhibition” value is -14%.

Take `COc1ccc(NC(=O)Cn2c(=O)n(CCC(C)C)c(=O)c3cccnc32)cc1Cl`: the “activity change, negative = inhibition” value is -0.608%.

Consider `CC(C)(C)C(=O)OCc1nc(-c2ccc(O)c(O)c2)cs1`, for which the Potency is 56.2 µM (active).

As to `Cc1nn(CC(=O)N/N=C/c2ccc(F)cc2)c(C)c1[N+](=O)[O-]`, the “activity change, negative = inhibition” value is 4.73%.

On to `COc1ccc(CCNC(=S)N2CCN(S(=O)(=O)c3ccc(Cl)cc3)CC2)cc1`, for which the “activity change, negative = inhibition” value is -22.3%.

With `COc1ccc(OC)c(CNC(=O)c2c3c(nc4ccccc24)C(=O)N(C2CCCCC2)C3)c1`, the “activity change, negative = inhibition” value was -9.86%.

Turning to `CCC(=O)Nc1nc(C)c(C(=O)Nc2cccc(Cl)c2)s1`, the “activity change, negative = inhibition” value was -34.4%.

`COc1ccc(N2CCN(C(=O)C3CCCN(C(=O)c4cc5sccc5n4C)C3)CC2)cc1` (configuration not stated): the Potency was 39.8 µM (active).

On to `Cc1ccccc1NC(=O)CN1C(=O)C(C)(C)c2ccccc21`, for which the “activity change, negative = inhibition” value was 5.06%.

Turning to `COc1ccc(-n2c(=O)[nH]c3cc(C(=O)NCCc4ccc(OC)c(OC)c4)ccc3c2=O)c(OC)c1`, the “activity change, negative = inhibition” value is 4.46%.

For the molecule `Cc1ccccc1Nc1nnc(SCC(=O)c2cc3ccccc3o2)s1`, the “activity change, negative = inhibition” value was -11.7%.

`COc1ccc2ccccc2c1CNCc1ccccn1`: the Potency is 79.4 µM (active).

As for `Cc1cc(/C=N/Nc2ccc([N+](=O)[O-])cn2)c(C)n1-c1cccc(C(=O)O)c1`, the Potency is 44.7 µM (active).

As for `COc1ccccc1CNC(=O)CCn1c(=O)c2ccccc2n(CC(=O)Nc2cccc(Cl)c2)c1=O`, the Potency is 79.4 µM (active).

Turning to `C#CCOCCOCCOCCNc1nc(N2CCN(C(=O)Cn3cc(CCCCN)nn3)CC2)nc(N2CCN(C(=O)[C@H](CCCCN)n3cc(CCC(=O)O)nn3)CC2)n1`, the “activity change, negative = inhibition” value is 3.13%.

In the case of `CSc1nc(=O)c2c(n1C)NC(=O)CC2c1ccccc1OC(C)C` (configuration not stated), the “activity change, negative = inhibition” value is 0.682%.

On to `O=C(NC1CCCC1)C(=O)c1c[nH]c2ccccc12`, for which the “activity change, negative = inhibition” value was -21.7%.

Regarding `COc1ccc(C)cc1NC(=O)CCc1c(C)nn(-c2ccc(N3CCOCC3)nn2)c1C`, the “activity change, negative = inhibition” value was -14.2%.

For `CCOc1ccc2oc(=O)cc(CN3CCN(C(=O)c4ccc(F)cc4)CC3)c2c1`, the “activity change, negative = inhibition” value was -6.12%.

For the molecule `COc1ccc(C(=O)NCCCN2CCOCC2)cc1Br`, the “activity change, negative = inhibition” value was -2.68%.

For `CCCCn1cc(S(=O)(=O)c2ccc(OCC)cc2)c(=O)c2cc(OC)c(OC)cc21`, the “activity change, negative = inhibition” value was -34.9%.

Consider `COc1ccccc1CNS(=O)(=O)c1cc(Br)cc2c1N(C(C)=O)C(C)C2` (configuration not stated), for which the “activity change, negative = inhibition” value was -0.972%.

Consider `NS(=O)(=O)c1ccc(CNC(=O)c2cnccn2)cc1`, for which the “activity change, negative = inhibition” value is -0.375%.

`O=C(NCCC1=CCCCC1)c1ccc2c(c1)N(Cc1ccccc1F)C(=O)c1ccccc1S2(=O)=O`: the “activity change, negative = inhibition” value is -13.6%.

Turning to `COc1ccc(-c2noc(CSc3nc4ccc(C)cc4[nH]3)n2)cc1`, the “activity change, negative = inhibition” value is -9.25%.

`CCOC(=O)c1cc2c(=O)n3ccccc3nc2n(CC2CCCO2)c1=NC(=O)c1ccccc1F` (configuration not stated): the “activity change, negative = inhibition” value was 3.27%.

For the molecule `COc1ccccc1N1CCN(S(=O)(=O)CCNC(=O)COc2ccc(F)cc2)CC1`, the “activity change, negative = inhibition” value is -15.1%.

Take `COc1ccc(-c2nc(CN3CCC(C(=O)NCc4ccccc4)CC3)c(C)o2)cc1OC`: the “activity change, negative = inhibition” value was -9.57%.

`CC(=O)Nc1ccc(Nc2cc(C)nc(Nc3ccc(NC(C)=O)cc3)n2)cc1`: the Potency is 56.2 µM (active).

Regarding `COc1cc(C(=O)NC(=S)NCc2ccco2)cc(OC)c1OC`, the “activity change, negative = inhibition” value is -25%.

Regarding `CCC(C)Nc1oc(-c2ccc(COc3ccc(Cl)cc3)o2)nc1C#N` (configuration not stated), the “activity change, negative = inhibition” value is -34.3%.

In the case of `CC(=O)N1CCCc2cc(S(=O)(=O)N3CCC(C(=O)NCc4ccc(F)cc4)CC3)ccc21`, the “activity change, negative = inhibition” value is -6.68%.

In the case of `CCc1ccc(NC(=O)c2cc(S(=O)(=O)NC3CCCCCC3)ccc2F)cc1`, the “activity change, negative = inhibition” value was -1.62%.

For the molecule `CCOC(=O)c1ccc(NC(=O)c2csc3c2CCCCC3)cc1`, the “activity change, negative = inhibition” value was -0.642%.

On to `O=C(CN1c2ccccc2S(=O)(=O)c2ccccc21)Nc1cccc(C(F)(F)F)c1`, for which the “activity change, negative = inhibition” value was -20%.

Consider `CCCc1nc2ccccc2c(=O)n1/N=C/c1ccc(O)c(O)c1`, for which the Potency is 56.2 µM (active).

`Cc1ccc(S(=O)(=O)c2cn(Cc3ccccc3)c3cc(N4CCCC4)c(F)cc3c2=O)c(C)c1`: the “activity change, negative = inhibition” value is 4.01%.

As to `Nc1scc[n+]1Cc1cccc2cccnc12`, the “activity change, negative = inhibition” value is -24.8%.

For `CCOC(=O)c1c(NC(=S)NC)sc2c1CCCC2`, the “activity change, negative = inhibition” value is -3.22%.

As for `O=C(NCCc1ccc(Cl)cc1)c1cccc(N2CCCC2=O)c1`, the “activity change, negative = inhibition” value is -0.783%.

Regarding `O=C1/C(=C\c2ccccc2Cl)SC(=S)N1CCC(=O)N1CCCc2ccccc21`, the “activity change, negative = inhibition” value is -33.1%.

Turning to `O=C(Nn1cc(C(=O)N2CCN(c3ccccc3F)CC2)c2ccccc2c1=O)c1cnccn1`, the Potency was 28.2 µM (active).

For `Cc1sc2nc(CSCC(=O)NC3CCCCC3)[nH]c(=O)c2c1C`, the “activity change, negative = inhibition” value was 9.45%.

As to `Cc1oc(C)c2c(=O)cc(-c3ccc4c(c3)OCO4)cc(OC(=O)c3ccc(Cl)cc3)c12`, the “activity change, negative = inhibition” value is -15.3%.

Take `Cc1c(NC(=O)C(C)(C)C)cccc1-c1nc2ccccc2s1`: the “activity change, negative = inhibition” value was -1.23%.

Consider `Cc1ccc(NC(=O)Cn2c(=O)n(-c3ccccc3)c(=O)c3c4c(sc32)CCCC4)cc1`, for which the “activity change, negative = inhibition” value was -2.88%.

As to `O=C1CSC(=S)N1/N=C/c1ccc(O)c([N+](=O)[O-])c1`, the Potency was 50.1 µM (active).

For the molecule `Fc1ccc(-n2ncc3c(Nc4ccc(Oc5ccccc5)cc4)ncnc32)cc1`, the “activity change, negative = inhibition” value was 2.34%.

For `Cc1ccc(-n2cnc3cc(C(=O)NCCC4=CCCCC4)ccc32)cc1Cl`, the “activity change, negative = inhibition” value is -4.95%.

For the molecule `CCCCN1C(=O)/C(=C/C=C2/C=Cc3ccccc3N2CC)SC1=S`, the “activity change, negative = inhibition” value is -28.8%.
